Results as given in ChEMBL document CHEMBL1157539, “Thousands of chemical starting points for antimalarial lead identification” (Nature, 2010).
“And” between values parts separate entries of the source, which are not always exact repeats. Equal values may be shown once.

Key:
Format in all cases: functional
Plasmodium falciparum [1] = test: GSK_TCMDC: Inhibition of Plasmodium falciparum 3D7 in whole red blood cells, using parasite LDH activity as an index of growth. Test compounds present at 2uM
Plasmodium falciparum [2] = test: GSK_TCMDC: Inhibition of Plasmodium falciparum Dd2 in whole red blood cells, using parasite LDH activity as an index of growth. Test compounds present at 2uM
HepG2 = test: GSK_TCMDC: Percent inhibition of human HepG2 cell line. Test compounds present at 10uM.

Row | Structure (SMILES) | Inhibition (Plasmodium falciparum [1]) | Inhibition (Plasmodium falciparum [2]) | Inhibition (HepG2)
1 | CCOc1cc(C(=O)Nc2ccc3nc(N4CCCCC4)cc(C)c3c2)cc(OCC)c1OCC | 100% | 2% | 26%
2 | COc1ccc2[nH]cc(C3CCN(CCCCNC(=O)c4ccc(NC(=O)c5ccc(Cl)cc5)cc4)CC3)c2c1 | 98% | 16% | 17%
3 | CCCN(CC1CC1)c1ncc(-c2cccc(CNCCC3CCCN3C)c2)cn1 (stereo not drawn) | 98% | 43% | 77%
4 | Cc1noc(-c2cccs2)c1C(=O)NC(C)c1cccc2ccccc12 (stereo not drawn) | 97% | 95% | 0%
5 | COc1ccc2nccc(NC(=O)N3CCC(NCc4cc5ccccc5[nH]4)CC3)c2n1.O=C(O)C(=O)O | 85% | 29% | 27%
6 | Cc1cc(=O)c(-c2ccc(Oc3cccc(C(F)(F)F)c3)cc2)c(C)[nH]1 | 97% and 96% | 97% and 95% | 8% and 14%
7 | Cc1cnc(C(=O)Nc2cccc(-c3cccc(-c4nc5cc(F)ccc5[nH]4)c3)c2)cn1 | 99% | 24% | 25%
8 | Br.CCC(CCON1C(N)=NC(N)=NC1(C)C)c1ccc(Cl)cc1 (stereo not drawn) | 94% | 95% | 66%
9 | CC(=O)Nc1ccc(CCNC(C)Cc2ccc(C(=O)Nc3ccc(CC(C)NCCc4cccc(Cl)c4)cc3)cc2)cc1.Cl (stereo not drawn) | 100% | 84% | 50%
10 | CN1CCCN(Cc2ccc(-c3ccc(NC(=O)c4cccc(Cl)c4)cc3)cc2)CC1.O=C(O)C(F)(F)F | 95% | 64% | 55%
11 | CC(C)CCn1c(Sc2ccc(C#N)c([N+](=O)[O-])c2)nnc1-c1ccccc1Cl | 93% | 38% | 20%
12 | COc1ccc(NC(=O)NC2CCN(c3ccnc4ccccc34)C2)cc1.O=C(O)C(F)(F)F (stereo not drawn) | 94% | 0% | 3%
13 | CC(C)(CNC(=O)C1CCN(CCOCc2ccccc2)CC1)c1nc(-c2ccc(Cl)c(O)c2)c(-c2ccncc2)[nH]1.Cl | 100% | 18% | 11%
14 | Cc1cc(N2CCC(NS(=O)(=O)c3ccc(F)cc3)CC2)nc(Nc2cccc(C#N)c2)n1.O=C(O)C(F)(F)F | 97% | 65% | 20%
15 | COc1cc(CNC2Cc3ccccc3C2)ccc1Oc1ccc2nc[nH]c2c1.O=C(O)C(F)(F)F | 98% | 50% | 30%
16 | Cc1cccc2nc(-c3cccc(-c4ccc(NC(=O)c5ccncc5)cc4)c3)[nH]c12 | 98% | 74% | 34%
17 | CN(C)C(CNC(=O)c1cc(-c2ccncc2)c(-c2ccc(NC(=O)Nc3ccccc3)cc2)o1)c1ccccc1.O=C(O)C(F)(F)F (stereo not drawn) | 100% | 96% | 19%
18 | Cc1cc(Cl)c(S(=O)(=O)N2CCc3ccccc32)cc1OCC(=O)NC1CCCCC1 | 100% | 93% | 28%

Row | Structure (SMILES) | Inhibition (Plasmodium falciparum [1]) | Inhibition (Plasmodium falciparum [2]) | Inhibition (HepG2)
19 | CSc1sc(NC(=O)Nc2cccc(C(F)(F)F)c2)cc1C#N | 99% | 46% | 27%
20 | Cl.Oc1ccc2c(c1CNC1CCCCC1)CCCC2 | 98% | 94% | 0%
21 | CCCC(=O)Nc1ccc(OCCN(Cc2ccccc2OC(F)(F)F)c2ccc(C(F)(F)F)c(C#N)c2)cc1 | 85% | 97% | 0%
22 | Cc1cccc2nc(-c3ccc(-c4cccc(CN5CCN(c6ccncc6)CC5)c4)s3)[nH]c12.O=C(O)C(F)(F)F | 100% | 99% | 48%
23 | COc1ccc(-c2nonc2NC(=O)c2ccc(C(C)(C)C)cc2)cc1OC | 99% | 73% | 0%
24 | O=C(Nc1ccc(C(F)(F)F)cc1)c1ccc(NCCCN2CCCCCC2)c([N+](=O)[O-])c1 | 100% | 98% | 42%
25 | C=C(C)COc1ccc(-c2n[nH]c(C(F)(F)F)c2-c2ccccc2OC)c(O)c1 | 98% | 72% | 19%
26 | C[C@H](Cc1ccc(C[C@@H](C)NCC(O)c2cc(Cl)c(N)c(Cl)c2)cc1)NCC(O)c1cc(Cl)c(N)c(Cl)c1 (stereo partly drawn) | 98% | 50% | 26%
27 | COc1cccc(C2CCCN(CCCCNC(=O)c3ccc(NC(=O)c4ccc(Cl)cc4)cc3)C2)c1 (stereo not drawn) | 95% | 6% | 24%
28 | CC(C)(C)OC(=O)NCCc1cccc(-c2c[nH]c3ncc(-c4cccc(NS(C)(=O)=O)c4)cc23)c1 | 97% | 71% | 16%
29 | COc1cc(NC(=O)N2CCc3cc(OC)c(OCCN4CCCCC4)cc32)cc(C(F)(F)F)c1.O=C(O)C(=O)O | 93% | 10% | 9%
30 | O=C(Nc1ccc(OC2CCN(Cc3ccc(F)cc3)CC2)c(Cl)c1)c1ccco1.O=C(O)C(F)(F)F | 95% | 95% | 2%
31 | C#CCCC(=O)Nc1cccc(-c2cccc(-c3nc4cccc(C)c4[nH]3)c2)c1 | 97% | 29% | 30%
32 | COc1ccc(Cn2c(Nc3cccc(C(F)(F)F)c3)nc3cc(C(=O)NC(C)C)cnc32)cc1Cl | 85% | 81% | 0%
33 | CN(C)c1ccc(-c2csc(C(=O)NC3CCN(Cc4ccc(C(C)(C)C)cc4)C3)c2)cc1.O=C(O)C(F)(F)F (stereo not drawn) | 99% | 50% | 26%
34 | CCC(C)c1ccc(NC(=O)Nc2ccnc3ccccc23)cc1.Cl (stereo not drawn) | 98% | 42% | 27%
35 | CN(C)CCCOc1cc(NC(=O)Nc2ccc(-c3ccncc3)c3ccccc23)ccc1I.Cl | 100% | 97% | 46%
36 | Cn1c(=O)c2nc(-c3ccc(Cl)cc3)nnc2n(CCCC#N)c1=O | 99% | 98% | 6%
